test system: PPARg:RXRa DBDmut IVT, anti-RXR (DBD mutation: RXRa K156A/R161A, NR concentration 270 nM, RXRa partner concentration 90 nM); assay: PBM binding z-score (relative to random genomic background probes); higher = stronger binding; sequences stand for … in GC…GCGATTGACAGCGTAGAATGAAGG
Procedure, shortened: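 Ligand-free nuclear receptor dimers were bound for 1 h to custom Agilent 4×180K protein-binding microarrays. Detection used antibodies against each partner (one per run). Binding z-scores rest on regression-normalized fluorescence, with random background probes as the reference.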

| Sequence | PBM binding z-score |
| --- | --- |
| CCTAGTTGGTCAAAGTCACACACGCTATAGGTAC | 1.7 |
| TCTTGTAGATCAAGCACGTTAAGAAAGCCTGAGT | 1.73 |
| TTACCAAGGTGAGAGGTCGTTGATGCACGCCTTG | 1.49 |
| TCTTGTAGATCAAAGGCTAAGAAAGCCGAAGCCT | 1.65 |
| TAGCCTAGGTCAGAACGGGCCAGTATACGCTATA | 0.749 |
| ATCGAAAGGTCGAAGGCGAGTATACCCACCCGAA | -0.0271 |
| CCTAGCAAGCCAATCTGGGTCACTCAAGGCTTGA | 3.85 |
| CCGAGTTGGTCAGGAGGTCACACACCGGATATGA | 0.95 |
| AGAGACAGGTGAGTGAAGGTAACTCAGCTGGACG | 0.422 |
| GCTCGGCGGACAAGGTCAGAGCTTTGTCCGTAGA | -0.55 |
| ACTAGCAGGCCAAGTTTGGGCCACTCAAACAAAG | 0.654 |
| ACTAGCAGGCCAAGTTTGGGTCACTCAGACAAAG | 0.651 |
| CCTTACGGGTCACTCCAGGGTATAGCATCGGAGT | 2.07 |
| GGAACGAGGGCAATTTGATAGCAGAGTTTGATGG | 3.43 |
| CGTCCAAGGTCATAGGAGGTCAGTTAAGACAGAT | 3.03 |
| CGTCCAAGGTGAGCAGGTCAGTGAAAGCGACGTG | 1.99 |
| GCTAGTTGGTCAGTAAAAGGTCACACATCGGTCG | 1.75 |
